Laboratory results published in PubChem BioAssay AID1645853 (Buhrlage Lab, Dana-Farber Cancer Institute and Novartis …, 2021).
The campaign covered roughly 47,000 compounds. About 2,000 (4.3%) were called active. Shown is part of a subset that was picked to be rich in actives. Values without a mark were called inactive. Rule as the data show it: active = inhibition above about 30%; inactive = the rest.

Molecular target: Ubiquitin carboxyl-terminal hydrolase 8 (Homo sapiens) (UniProt P40818)
Experiment: inhibitors of human USP8 deubiquitinase (AID 1645853)
Settings: purified USP8, Ub-rhodamine cleavage fluorescence, 30 min; at 20 µM; hits give high values

Sequence of Ubiquitin carboxyl-terminal hydrolase 8 (Homo sapiens) (P40818 whole entry, looked up): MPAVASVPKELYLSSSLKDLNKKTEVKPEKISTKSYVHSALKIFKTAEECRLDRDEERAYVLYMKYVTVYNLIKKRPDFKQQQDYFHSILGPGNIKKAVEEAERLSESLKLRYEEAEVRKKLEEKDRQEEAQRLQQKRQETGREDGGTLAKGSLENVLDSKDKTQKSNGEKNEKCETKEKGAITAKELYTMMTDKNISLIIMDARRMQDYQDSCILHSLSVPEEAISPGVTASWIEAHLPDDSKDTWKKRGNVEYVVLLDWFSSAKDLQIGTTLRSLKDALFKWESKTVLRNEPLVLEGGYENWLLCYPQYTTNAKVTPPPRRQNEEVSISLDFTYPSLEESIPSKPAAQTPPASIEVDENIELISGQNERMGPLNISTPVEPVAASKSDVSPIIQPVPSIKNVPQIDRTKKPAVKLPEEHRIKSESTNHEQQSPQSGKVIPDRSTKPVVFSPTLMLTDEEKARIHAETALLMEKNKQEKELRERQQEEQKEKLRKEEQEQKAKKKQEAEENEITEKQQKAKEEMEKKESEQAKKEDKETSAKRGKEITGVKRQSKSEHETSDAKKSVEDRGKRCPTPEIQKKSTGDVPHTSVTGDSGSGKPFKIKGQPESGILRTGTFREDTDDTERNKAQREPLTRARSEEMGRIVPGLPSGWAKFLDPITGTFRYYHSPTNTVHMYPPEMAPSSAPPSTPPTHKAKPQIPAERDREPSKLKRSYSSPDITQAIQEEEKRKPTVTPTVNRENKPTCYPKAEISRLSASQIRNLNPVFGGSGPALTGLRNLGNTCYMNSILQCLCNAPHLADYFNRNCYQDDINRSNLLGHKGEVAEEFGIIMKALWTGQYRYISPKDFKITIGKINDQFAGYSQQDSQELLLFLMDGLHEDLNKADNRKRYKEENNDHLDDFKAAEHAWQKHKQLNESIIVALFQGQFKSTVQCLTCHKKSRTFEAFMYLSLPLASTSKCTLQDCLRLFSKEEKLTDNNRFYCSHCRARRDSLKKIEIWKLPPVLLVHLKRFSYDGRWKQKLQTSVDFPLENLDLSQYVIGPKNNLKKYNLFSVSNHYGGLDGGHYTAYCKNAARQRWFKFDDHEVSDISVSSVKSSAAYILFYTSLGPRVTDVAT

Going from `Cc1cccc(-c2nnc3ccc(N4CCC(C(=O)NC(C)Cc5ccco5)CC4)nn23)c1` (configuration not stated) to `Cc1cc(C)cc(C(=O)N2CCN(c3nnc4ccccn34)CC2)c1`, the inhibition falls from -6.13% to -9.4%.

Going from `CN1C(=O)C(C)(C)COc2ccc(NS(=O)(=O)c3cccc(F)c3)cc21` to `COc1cccc(CNS(=O)(=O)c2cc(-c3cc(C)no3)ccc2OC)c1`, the inhibition falls from 11.7% to -16.2%.

Compared with `Cc1ccc(Cn2nccc2NC(=O)c2cc(-c3ccccc3)on2)cc1`, `Cc1ccc(Cn2cc(-c3noc(-c4ccccn4)n3)nn2)cc1` is lower in inhibition: 14.1% for the first, -56.3% for the second.

First: Cc1nonc1C(=O)NCC(=O)N1Cc2ccccc2OC2(CCOCC2)C1
Second: CC(CS(=O)(=O)c1ccc2c(c1)NC(=O)CCS2)C(=O)N1CCc2ccccc21 (configuration not stated)
The inhibition of the first is higher: 20.5% for the first, -14% for the second.

Compared with `COc1ccccc1CNC(=O)c1ccccc1N1C(=O)[C@@H]2Cc3c([nH]c4ccccc34)C(C)N2C1=O` (some centres not stated), `CCn1c(-c2ccccc2)c(C(=O)COC(=O)C(NC(=O)c2ccccc2)C(C)C)c2ccccc21` (configuration not stated) is higher in inhibition: -25.4% for the first, 13.1% for the second.

First: O=C(NCc1ccccc1)c1nc[nH]c1C(=O)NCc1cccc(C(F)(F)F)c1
Second: O=C(Cc1cccc(C(F)(F)F)c1)Nc1cccn2ncnc12
The inhibition of the first is lower: -114% for the first, 2.29% for the second.

Compared with `CC(C)=CCC(O)C1=CC(=O)c2c(O)ccc(O)c2C1=O` (configuration not stated), `Cc1nc(CC(=O)Nc2ccc(F)c(F)c2)sc1C(=O)NC1CC1` is higher in inhibition: -234% for the first, 10.3% for the second.

First: Cc1cc(NC(C)C)n2ncc(-c3ccc(Cl)cc3)c2n1
Second: COc1ccc(-c2nc(-c3nnn(Cc4cccc(F)c4)c3C)no2)cc1
The inhibition of the first is lower: -13.7% for the first, 0.245% for the second.

Compared with `CN1C(=O)C2(CCN(C(=O)c3ccccc3Cl)C2)c2ccccc21` (configuration not stated), `O=C(Nc1ccccc1)N1CCN(c2ncccc2-c2nnc(C3CC3)o2)CC1` is lower in inhibition: -3.42% for the first, -5.37% for the second.

First: O=S1(=O)c2ccccc2O[C@H]2CCN(c3ncccn3)CC[C@@H]2N1Cc1cccnc1
Second: CC1CN(C(=O)c2ccc(-n3cccn3)c(C#Cc3ccccn3)c2)CC(C)O1 (configuration not stated)
The inhibition of the first is higher: -15.4% for the first, -93.1% for the second.

Compared with `CCN1CCN(c2nc(F)c3c(c2F)S(=O)(=O)CCN3CC2CCCO2)CC1` (configuration not stated), `CCc1nnsc1C(=O)N1CCOC(c2cccc(N(C)C)n2)C1` (configuration not stated) is lower in inhibition: 25.6% for the first, 11.8% for the second.

Compared with `COc1ccc(NC(=O)c2cc(S(=O)(=O)N3CCCCCC3)cn2C)cc1`, `O=C(NCc1noc(C2CCCC2)n1)C1CCCCC1` is higher in inhibition: 0.0121% for the first, 19.8% for the second.

In the case of `O=C(Cc1c(Cl)cccc1Cl)NCc1cccc(C(F)(F)F)c1`, the inhibition is reported as 49.9% (active).
In the case of `CC1CCN(c2nc(F)c3c(c2F)S(=O)(=O)CCN3Cc2cccnc2)CC1`, the inhibition is reported as 85.2% (active).
In the case of `Cc1ccc(Cn2cc(-c3noc(-c4ccc[nH]4)n3)nn2)cc1`, the inhibition is reported as 35.7% (active).
